# Measurements as given in PubChem BioAssay (NCATS).
# Records with an inconclusive call do not appear. Values without a mark were called inactive. Calls of active or inactive are those of the source. The call rests on the fitted dose curve; in most records, active means well fitted curve in the direction sought with a large enough effect; inconclusive means small, poorly fitted or top-dose-only effect, or another doubt; inactive means no such curve, though single readings can be large; an effect the other way counts as inactive or inconclusive.
# Key:
# [1] = qHTS Assay for Identifying Gametocytocidal Compounds (AID 743244); further: potency means the concentration at half of the fitted maximal effect;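 on max response: actives lower the fluorescent signal which means gametocytes are killed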; conditions: P. falciparum 3D7 stage III-V gametocytes, alamarBlue, 72 h; max response: stronger effect = lower value
# Outline: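 Late gametocytes (III–V), P. falciparum 3D7; 72 h drug, then 24 h alamarBlue; resazurin reduction read by fluorescence.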
# [2] = qHTS assay for cell viability of the p53RE-bla HCT-116 cell line (AID 743292); further: nearly all actives have a fitted effect of over 55% in size
# Outline: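 After plating at 4,000 cells per well and a 5 h rest at 37 C, HCT-116 cells carrying p53RE-bla received test chemicals in DMSO. Sixteen hours later at 37 C, CellTiter-Glo was added and luminescence recorded following 30 min at room temperature.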
# On the % scale 0 is the no-effect control and ±100 the full control effect.
structure (smiles),measurement,setting,value
O=C1C(O)=C(O)C(=O)C(O)=C1O,max response,[1],-3.08%
CCN(CC)CCNC(=O)c1cc(Br)c(N)cc1OC,max response,[1],-8.23%
NC1CCN(c2nc3c(cc2F)c(=O)c(C(=O)O)cn3-c2ccc(F)cc2F)C1 (stereo unspecified),max response,[1],-5.91%
CCCCc1cc2ccccc2c(OCCN(C)C)n1,max response,[1],-5.86%
CN1CCC(OC(c2ccccc2)c2ccccc2)CC1,max response,[1],-7.17%
COC(=O)C(c1ccccc1Cl)N1CCc2sccc2C1 (stereo unspecified),max response,[1],14.8%
Cc1ccccc1OCC(O)CO (stereo unspecified),max response,[1],-6.04%
CC(C)Cc1ccc(CC(=O)O)cc1,max response,[1],6.47%
C[N+]1(CC2COC(c3ccccc3)(C3CCCCC3)O2)CCCCC1 (stereo unspecified),Potency,[1],11.2 µM (active)
CC(=C(CCOC(=O)C(C)C)SSC(CCOC(=O)C(C)C)=C(C)N(C=O)Cc1cnc(C)nc1N)N(C=O)Cc1cnc(C)nc1N,max response,[1],-5.02%
O=C(O)P(=O)(O)O,max response,[1],10.4%
Nc1nc(Cl)nc2c1ncn2[C@@H]1O[C@H](CO)[C@@H](O)[C@@H]1F,max response,[1],14.9%
O=C(NC1CCN(CCc2c[nH]c3ccccc23)CC1)c1ccccc1,max response,[1],-6.9%
CC(O)Cn1cnc2c1c(=O)n(C)c(=O)n2C (stereo unspecified),max response,[1],5.34%
CC(C)(C)NCC(O)COc1cccc2c1C[C@H](O)[C@H](O)C2 (stereo partly specified),max response,[1],-0.0039%
Cc1cc(NS(=O)(=O)c2ccc(N)cc2)nc(C)n1,max response,[1],18.7%
Nc1ccc(C(=O)NCC(=O)O)cc1,max response,[1],6.7%
CCOC(=O)c1ccc(N)cc1,max response,[1],11.9%
CCN(CC)CCOC(=O)C1(c2ccccc2)CCCC1,max response,[1],-2.23%
Cn1c(=O)c2[nH]c(Br)nc2n(C)c1=O,max response,[1],-3.24%
NC(=O)n1c(O)c(C(=O)c2cccs2)c2cc(Cl)ccc21,max response,[1],-6.13%
CCOc1cc(OCC)c(C(=O)CCC(=O)O)cc1OCC,max response,[1],11%
COc1cc(O)c(C(=O)c2ccccc2)cc1S(=O)(=O)O,max response,[1],-9.98%
O=C(CCN1CCN2CCCC2C1)N1c2ccccc2Sc2ccc(Cl)cc21 (stereo unspecified),Potency,[1],22.4 µM (active)
CN1CCN(c2c(F)cc3c(=O)c(C(=O)O)cn4c3c2SCC4)CC1,max response,[1],9.27%
Cc1cn([C@H]2C[C@H](F)[C@@H](CO)O2)c(=O)[nH]c1=O,max response,[1],-5.75%
CC(=O)Nc1ccc(S(=O)(=O)Nc2ccc([N+](=O)[O-])cc2)cc1,max response,[1],3.59%
Nc1ccc(S(=O)(=O)NCc2ccccc2)cc1,max response,[1],-10.6%
CC(C)(C)NC[C@H](O)COc1cccc2c1CCCC2=O,max response,[1],-0.406%
CCCCNC(=O)NS(=O)(=O)c1ccc(N)cc1,max response,[1],19.8%
COc1cc(NS(=O)(=O)c2ccc(N)cc2)ncn1,max response,[1],-7.94%
CC1CCc2c(N3CCC(O)CC3)c(F)cc3c(=O)c(C(=O)O)cn1c23 (stereo unspecified),max response,[1],21.4%
CO[C@]12C[C@@H](COC(=O)c3cncc(Br)c3)CN(C)[C@@H]1Cc1cn(C)c3cccc2c13,max response,[1],10.7%
CC(=O)OCC(=O)[C@H]1CC[C@H]2[C@@H]3CCC4=CC(=O)CC[C@]4(C)[C@H]3CC[C@]12C,max response,[1],-7.41%
CC(=O)O[C@]1(C(C)=O)CC[C@H]2[C@@H]3C=C(Cl)C4=CC(=O)CC[C@]4(C)[C@H]3CC[C@@]21C,max response,[1],-7.79%
O=C1C(CCS(=O)c2ccccc2)C(=O)N(c2ccccc2)N1c1ccccc1 (stereo unspecified),Potency,[1],0.0089 µM (active)
O[C@@H](c1cc(C(F)(F)F)nc2c(C(F)(F)F)cccc12)[C@H]1CCCCN1,Potency,[1],1.05 µM (active)
CC(=O)Nc1ccc(CC(=O)O)cc1,max response,[1],7.88%
CN(C)CCC[C@@]1(c2ccc(F)cc2)OCc2cc(C#N)ccc21,max response,[1],-8.84%
C[C@@H](O)[C@H]1C(=O)N2C(C(=O)O)=C([C@H]3CCCO3)S[C@H]12,max response,[1],-9.42%
Oc1ccc(Cl)cc1Cc1cc(Cl)ccc1O,outcome,[2],inactive
